These results are taken from PubChem BioAssay (EPA / NIEHS).

Calls of active or inactive are those of the source. The calls were made as follows: active = hit-call score of the fitted dose curve at least 0.9, where 1 is the maximum; inactive = score below 0.9.

This assay in a line: APR_HepG2_CellLoss_1hr: Apredica 1-hour HepG2 Assay for Cell Loss (AID 2282668).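 Also: curves fitted both ways against DMSO so gain or loss of cells counts.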 The following applies: high-content imaging. The protocol: APR_HepG2_1hr is a cell-based, multiplexed-readout assay that uses HepG2, a human liver cell line, with measurements taken at 1 hour after chemical dosing in a 384-well plate.APR_HepG2_CellLoss_1hr is one of 10 assay component(s) measured or calculated from the APR_HepG2_1hr assay. It is designed to make measurements of cell number, a form of viability reporter, as detected with fluorescence intensity signals by HCS Fluorescent Imaging technology.Data from the assay component APR_HepG2_CellLoss_1hr was analyzed into 1 assay endpoint. This assay endpoint, APR_HepG2_CellLoss_1hr, was analyzed with bidirectional fitting relative to DMSO as the negative control and baseline of activity. Using a type of viability reporter, measures of all nuclear dna for gain or loss-of-signal activity can be used to understand the viability at the cellular-level. Furthermore, this assay endpoint can be referred to as a secondary readout, because this assay has produced multiple assay endpoints where this one serves a viability function. To generalize the intended target to other relatable targets, this assay endpoint is annotated to the cell cycle intended target family, where the subfamily is proliferation.
Cells were treated with dimethyl sulfoxide (DMSO) as a solvent control at a final concentration of 0.5% v/v or with compounds in DMSO with a resulting final DMSO concentration of 0.5% v/v. Compound treatment was done at concentrations of 0.39, 0.78, 1.56, 3.12, 6.24, 12.5, 25, 50, 100, and 200 uM in duplicate on each plate. Cells were treated with compounds for 1, 24, or 72 hr. Carbonyl […] m-chloro-phenylhydrazone (CCCP) and taxol were used as positive controls for mitochondrial function and cytoskeletal stability, respectively; DMSO served as the negative control for this experiment. Cells were fixed by the direct addition of 50 uL formaldehyde in Hank's Balanced Salt Solution (HBSS) to a final concentration of 3.7%. After incubation in the fixation medium for 30 min at room temperature (293-298 K), cells were rinsed twice with HBSS and treated with cell permeabilization buffer (16 uL of 0.5% Triton X-100) for 10 min at room temperature (293-298 K) before labeling. For mitochondrial membrane potential and mitochondrial measurements, pre-fixed cells were incubated with 50 uL of MitoTracker Red CMXRos (Invitrogen) at a concentration of 250 nM for 30 min before fixation. In the remaining cases, post-fixed cells were labeled by incubation with a multiplexed mixture of primary antibodies in HBSS for 60 min at room temperature (293-298 K) to detect immunoreactivity of c-Jun (1:500), phospho-histone H3 (1:100), phospho-histone H2A.x (1:200), p53 (1:400), alpha-tubulin (1:200) and Hoechst 33342 (2 ug/mL). Cells were labeled for multiplexed imaging on two separate plates: a) Hoechst 33342, MitoTracker Red, phospho-histone H3, and alpha-tubulin, and b) Hoechst 33342, phospho-histone H2A.x, and c-Jun. A final rinse with HBSS (50 uL) was performed before analysis. The primary and secondary antibodies for the proteins were phospho-histone H3 (rabbit anti-phospho-histone H3 and FITC-donkey anti-rabbit IgG), phospho-histone H2A.x (mouse anti-phospho-histone H2A.x and FITC-donkey anti-mouse IgG), c-Jun (rabbit anti-phospho-c-Jun and Cy3-donkey anti-rabbit IgG), p53 (sheep anti-p53 and Cy5-donkey anti-sheep IgG), alpha-tubulin (mouse anti-alpha-tubulin and Cy5-donkey anti-mouse IgG). These antibodies are available as the CellCiphr HepG2 assay kit (Millipore).Digital images of each well were captured using a Cellomics ArrayScan VTI (Thermo Scientific Cellomics) (0.8 NA objective, 0.63x optical coupler, and XF-93 filter set) at 20x magnification. The images were acquired using the autofocus feature of the ArrayScan instrument, which entails the following steps. First, the camera focuses on channel 1 (Hoechst 33342), where nuclei are identified. Second, a Z offset of 1 um is used for capturing mitochondria (MitoTracker Red). […]
Consider `CNC(=O)ON=C(C)SC`, for which the call was inactive.
The value for `CCOP(=S)(OCC)Oc1cc(C)nc(C(C)C)n1` was “inactive”.
The value for `CCOP(=S)(OCC)Oc1ccc2c(C)c(Cl)c(=O)oc2c1` was “inactive”; that for `CCCCOC(=O)c1ccccc1C(=O)O` was “inactive”.
To `CCc1cccc(CC)c1N(COC)C(=O)CCl` belongs “inactive”; to `S=C1NCCN1`, “inactive”; to `CN(C)NC(=O)CCC(=O)O`, “inactive”.
Consider `CN1COCN(Cc2cnc(Cl)s2)C1=N[N+](=O)[O-]`, for which the molecule was classed as inactive.
Regarding `CC1(C(=O)Nc2ccc(O)c(Cl)c2Cl)CCCCC1`, the outcome was inactive.
The value for `COc1cccc(C(=O)NN(C(=O)c2cc(C)cc(C)c2)C(C)(C)C)c1C` was “inactive”.
The value for `CCCSP(=O)(OCC)Oc1ccc(Br)cc1Cl` (stereo not given) was “inactive”.
The value for `COc1cc(OC)nc(Sc2cccc(Cl)c2C(=O)O)n1` was “inactive”; that for `CCC(CC)Nc1c([N+](=O)[O-])cc(C)c(C)c1[N+](=O)[O-]` was “inactive”.
In the case of `C[Si](Cn1cncn1)(c1ccc(F)cc1)c1ccc(F)cc1`, the call was inactive.
To `COP(=O)(OC)OC(Br)C(Cl)(Cl)Br` (stereo not given) belongs “inactive”; to `CNc1cnn(-c2cccc(C(F)(F)F)c2)c(=O)c1Cl`, “inactive”.
To `CNC(=O)Oc1cccc2c1OC(C)(C)O2` belongs “inactive”; to `COP(=O)(OC)SCn1c(=O)oc2cc(Cl)cnc21`, “inactive”; to `Nc1c(Cl)cc([N+](=O)[O-])cc1Cl`, “inactive”.
To `CCCOCC(=Nc1ccc(Cl)cc1C(F)(F)F)n1ccnc1` belongs “inactive”.
As for `CC(C1CC1)C(O)(Cn1cncn1)c1ccc(Cl)cc1` (stereo not given), the molecule was classed as inactive.
The value for `CCOP(=O)(NC(C)C)Oc1ccc(SC)c(C)c1` (stereo not given) was “inactive”; that for `CCc1cnc(C2=NC(C)(C(C)C)C(=O)N2)c(C(=O)O)c1` (stereo not given) was “inactive”.
To `CON=C(C(=O)OC)c1ccccc1CON=C(C)c1cccc(C(F)(F)F)c1` belongs “inactive”; to `CSc1nnc(C(C)(C)C)c(=O)n1N`, “inactive”.
Take `CCOC(=O)COc1cc(-c2nn(C)c(OC(F)F)c2Cl)c(F)cc1Cl`: the call was inactive.
To `CCCCN(CC)c1c([N+](=O)[O-])cc(C(F)(F)F)cc1[N+](=O)[O-]` belongs “inactive”; to `Cc1nn(-c2cc(NS(C)(=O)=O)c(Cl)cc2Cl)c(=O)n1C(F)F`, “inactive”; to `CN(C)[C@@H]1C(=O)C(C(N)=O)=C(O)[C@@]2(O)C(=O)C3=C(O)c4c(O)cccc4[C@@](C)(O)[C@H]3[C@H](O)[C@@H]12`, “inactive”.
In the case of `COc1ccc(C(=CC(=O)N2CCOCC2)c2ccc(Cl)cc2)cc1OC`, the result was inactive.
On to `CCOC(=O)CC(SP(=O)(OC)OC)C(=O)OCC` (stereo not given), for which the result was inactive.
To `O=c1ccc(=O)[nH][nH]1` belongs “inactive”; to `CC(C)[C@H](C(=O)O[C@H](C#N)c1cccc(Oc2ccccc2)c1)c1ccc(Cl)cc1`, “inactive”.
Regarding `CCOP(=S)(OCC)Oc1ccc([N+](=O)[O-])cc1`, the molecule was called inactive.
With `CCOP(=S)(Oc1cnc(C(C)(C)C)nc1)OC(C)C` (stereo not given), the result was inactive.
To `CCCOc1nn(C(=O)NS(=O)(=O)c2ccccc2C(=O)OC)c(=O)n1C` belongs “inactive”; to `CCOP(=S)(OCC)SCCSCC`, “inactive”; to `CCOP(=O)(SC(C)CC)N1CCSC1=O` (stereo not given), “inactive”.
The value for `CC(=NC#N)N(C)Cc1ccc(Cl)nc1` was “inactive”.
In the case of `COP(=O)(OC)C(O)C(Cl)(Cl)Cl` (stereo not given), the outcome was inactive.
